According to article PMC7862700, “An all-to-all approach to the identification of sequence-specific readers for epigenetic DNA modifications on cytosine”:

Key:
Assay in all cases: DAPPL (digital affinity profiling via proximity ligation, sequencing); 10 mM Tris-HCl pH 7.5, 50 mM NaCl, 1 mM DTT, 4% glycerol, room temperature, 30 min; GST-TFs on glutathione beads, 16-mer random dsDNA library, 0.1% formaldehyde crosslink after washing; high values mean tight binding
Conditions in all cases: protein: recombinant; tags: N-terminal GST; dsDNA, one strand shown
FLI1 = molecular target: T1, FLI1 (Homo sapiens, UniProt Q01543 1-452)
T1 sequence: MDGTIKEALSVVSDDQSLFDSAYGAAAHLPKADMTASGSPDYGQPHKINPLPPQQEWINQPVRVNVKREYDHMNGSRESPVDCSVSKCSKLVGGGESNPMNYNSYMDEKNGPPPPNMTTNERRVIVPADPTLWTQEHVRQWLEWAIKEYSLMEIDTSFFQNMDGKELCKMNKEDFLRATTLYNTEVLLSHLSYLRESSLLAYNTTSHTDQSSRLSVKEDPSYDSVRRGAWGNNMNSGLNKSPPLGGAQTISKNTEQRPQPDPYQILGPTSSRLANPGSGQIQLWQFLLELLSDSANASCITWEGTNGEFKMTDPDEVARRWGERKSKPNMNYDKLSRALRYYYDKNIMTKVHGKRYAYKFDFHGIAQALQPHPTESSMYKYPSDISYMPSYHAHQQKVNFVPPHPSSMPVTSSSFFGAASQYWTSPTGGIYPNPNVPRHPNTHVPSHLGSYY
Outline: (§1)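 Human transcription factors carrying a GST fusion were produced in yeast, bound to glutathione beads, tagged with DNA barcodes and pooled together with a tag-only sample. Each pool was held with 200 nmole of a random double-stranded 16-mer DNA library in Tris/NaCl/DTT/glycerol buffer for 30 min at room temperature, then washed, crosslinked in 0.1% formaldehyde, proximity-ligated with BsaI/T4 ligase (1 h, 37 °C), PCR-amplified and sequenced on an Illumina NextSeq500. Binding signal is the read frequency of each hexamer for a given factor divided by its frequency in the tag-only sample.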

GABPA = molecular target: T2, GABPA (Homo sapiens, UniProt Q06546 1-454)
T2 sequence: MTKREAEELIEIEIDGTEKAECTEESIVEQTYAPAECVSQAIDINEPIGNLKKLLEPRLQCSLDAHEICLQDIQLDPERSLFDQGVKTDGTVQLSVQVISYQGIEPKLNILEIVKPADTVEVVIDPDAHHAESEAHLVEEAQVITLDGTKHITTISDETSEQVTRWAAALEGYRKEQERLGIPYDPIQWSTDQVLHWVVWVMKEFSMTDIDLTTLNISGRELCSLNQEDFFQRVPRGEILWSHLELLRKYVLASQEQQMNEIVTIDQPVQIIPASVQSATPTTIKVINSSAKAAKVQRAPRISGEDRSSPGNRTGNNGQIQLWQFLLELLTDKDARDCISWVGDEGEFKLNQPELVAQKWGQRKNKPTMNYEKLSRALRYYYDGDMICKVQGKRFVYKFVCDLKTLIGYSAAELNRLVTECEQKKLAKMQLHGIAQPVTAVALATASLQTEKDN
Outline: as §1

ERG = molecular target: T3, ERG (Homo sapiens, UniProt P11308 1-479)
T3 sequence: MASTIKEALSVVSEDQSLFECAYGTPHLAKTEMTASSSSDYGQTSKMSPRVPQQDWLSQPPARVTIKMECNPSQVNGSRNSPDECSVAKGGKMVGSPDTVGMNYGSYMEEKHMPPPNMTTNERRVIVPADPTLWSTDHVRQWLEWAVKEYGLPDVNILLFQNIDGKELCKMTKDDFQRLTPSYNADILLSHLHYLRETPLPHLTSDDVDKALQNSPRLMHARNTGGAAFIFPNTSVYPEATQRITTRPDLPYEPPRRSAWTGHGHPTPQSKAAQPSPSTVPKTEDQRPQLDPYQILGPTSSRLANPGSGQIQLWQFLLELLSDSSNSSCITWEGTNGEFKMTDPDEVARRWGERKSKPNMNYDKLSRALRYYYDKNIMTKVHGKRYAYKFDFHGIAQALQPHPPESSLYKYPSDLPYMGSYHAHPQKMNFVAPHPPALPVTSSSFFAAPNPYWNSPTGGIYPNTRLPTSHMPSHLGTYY
Outline: as §1

ELF1 = ELF1 (Homo sapiens, UniProt P32519 1-619)
Outline: as §1

EHF = molecular target: T4, EHF (Homo sapiens, UniProt Q9NZC4 1-300)
T4 sequence: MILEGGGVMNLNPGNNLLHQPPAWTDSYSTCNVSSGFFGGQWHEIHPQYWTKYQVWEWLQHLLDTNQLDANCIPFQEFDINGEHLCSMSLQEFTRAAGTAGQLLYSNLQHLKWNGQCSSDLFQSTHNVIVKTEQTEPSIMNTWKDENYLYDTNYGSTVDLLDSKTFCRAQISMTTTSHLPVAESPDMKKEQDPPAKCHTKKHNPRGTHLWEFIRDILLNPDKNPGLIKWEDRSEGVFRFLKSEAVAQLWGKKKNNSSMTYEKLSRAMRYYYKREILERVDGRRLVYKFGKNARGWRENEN
Outline: as §1

SPI1 = SPI1 (Homo sapiens, UniProt P17947 1-270)
Outline: as §1

ELK3 = molecular target: T5, ELK3 (Homo sapiens, UniProt P41970 1-407)
T5 sequence: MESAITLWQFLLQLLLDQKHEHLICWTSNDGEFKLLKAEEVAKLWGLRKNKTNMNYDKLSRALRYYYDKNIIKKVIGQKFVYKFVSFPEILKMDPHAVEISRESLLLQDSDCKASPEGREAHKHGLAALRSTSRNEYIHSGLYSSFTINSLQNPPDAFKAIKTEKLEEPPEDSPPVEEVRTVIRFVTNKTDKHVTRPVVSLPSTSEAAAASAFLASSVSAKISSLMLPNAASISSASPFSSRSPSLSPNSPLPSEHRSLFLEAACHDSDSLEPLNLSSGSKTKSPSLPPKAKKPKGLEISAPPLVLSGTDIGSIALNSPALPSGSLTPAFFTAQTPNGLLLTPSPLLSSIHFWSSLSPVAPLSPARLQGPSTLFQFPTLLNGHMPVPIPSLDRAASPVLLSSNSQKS
Outline: as §1

ETV5 = ETV5 (Homo sapiens, UniProt P41161 1-510)
Outline: as §1

SPIC = molecular target: T6, SPIC (Homo sapiens, UniProt Q8N5J4 1-248)
T6 sequence: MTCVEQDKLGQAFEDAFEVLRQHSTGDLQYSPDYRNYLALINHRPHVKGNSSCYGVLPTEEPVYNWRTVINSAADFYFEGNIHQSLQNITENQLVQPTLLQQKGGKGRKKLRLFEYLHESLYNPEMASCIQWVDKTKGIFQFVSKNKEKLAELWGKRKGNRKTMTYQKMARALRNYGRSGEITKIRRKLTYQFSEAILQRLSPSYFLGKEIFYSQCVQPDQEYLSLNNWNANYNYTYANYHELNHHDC
Outline: as §1

ELF4 = ELF4 (Homo sapiens, UniProt Q99607 1-663)
Outline: as §1

ETV1 = ETV1 (Homo sapiens, UniProt P50549 1-477)
Outline: as §1

ERF = molecular target: T7, ERF (Homo sapiens, UniProt P50548 1-548)
T7 sequence: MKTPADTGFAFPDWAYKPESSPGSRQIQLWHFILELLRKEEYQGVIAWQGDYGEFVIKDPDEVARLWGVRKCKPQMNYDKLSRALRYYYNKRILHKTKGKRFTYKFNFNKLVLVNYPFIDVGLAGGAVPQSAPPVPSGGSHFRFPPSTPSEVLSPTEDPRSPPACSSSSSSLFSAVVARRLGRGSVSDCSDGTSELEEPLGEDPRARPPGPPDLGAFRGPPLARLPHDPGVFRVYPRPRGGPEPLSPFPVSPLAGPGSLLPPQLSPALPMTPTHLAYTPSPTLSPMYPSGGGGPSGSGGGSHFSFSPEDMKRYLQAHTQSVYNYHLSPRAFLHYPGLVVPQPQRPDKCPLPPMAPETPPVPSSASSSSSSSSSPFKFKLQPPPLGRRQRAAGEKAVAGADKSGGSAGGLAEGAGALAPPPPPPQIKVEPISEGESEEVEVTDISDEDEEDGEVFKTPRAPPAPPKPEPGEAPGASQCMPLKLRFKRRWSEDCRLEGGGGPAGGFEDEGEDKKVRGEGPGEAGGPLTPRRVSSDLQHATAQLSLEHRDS
Outline: as §1

ETV3L = molecular target: T8, ETV3L (Homo sapiens, UniProt Q6ZN32 1-361)
T8 sequence: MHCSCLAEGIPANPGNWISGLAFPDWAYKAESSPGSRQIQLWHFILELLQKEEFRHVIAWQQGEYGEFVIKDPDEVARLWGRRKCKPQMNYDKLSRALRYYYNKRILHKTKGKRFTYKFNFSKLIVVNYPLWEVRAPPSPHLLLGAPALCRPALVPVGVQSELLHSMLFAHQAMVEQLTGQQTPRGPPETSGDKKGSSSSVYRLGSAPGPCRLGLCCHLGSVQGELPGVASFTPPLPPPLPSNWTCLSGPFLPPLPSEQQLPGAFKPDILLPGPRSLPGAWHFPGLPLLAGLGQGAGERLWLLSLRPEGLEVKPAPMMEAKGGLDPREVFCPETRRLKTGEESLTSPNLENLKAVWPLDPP
Outline: as §1

ETS2 = molecular target: T9, ETS2 (Homo sapiens, UniProt P15036 1-469)
T9 sequence: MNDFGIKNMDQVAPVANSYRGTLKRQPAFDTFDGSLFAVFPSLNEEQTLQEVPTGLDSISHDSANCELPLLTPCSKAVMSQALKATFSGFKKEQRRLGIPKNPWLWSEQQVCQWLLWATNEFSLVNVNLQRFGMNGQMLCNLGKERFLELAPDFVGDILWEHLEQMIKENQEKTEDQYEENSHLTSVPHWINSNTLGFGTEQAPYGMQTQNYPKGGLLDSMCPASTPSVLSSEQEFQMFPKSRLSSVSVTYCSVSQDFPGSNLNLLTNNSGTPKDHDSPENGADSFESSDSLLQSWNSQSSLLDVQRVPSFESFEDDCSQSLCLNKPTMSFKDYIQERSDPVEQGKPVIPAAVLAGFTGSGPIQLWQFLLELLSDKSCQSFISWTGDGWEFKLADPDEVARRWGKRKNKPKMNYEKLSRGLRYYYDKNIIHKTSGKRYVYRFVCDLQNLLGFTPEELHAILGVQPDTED
Outline: as §1

SPDEF = molecular target: T10, SPDEF (Homo sapiens, UniProt O95238 1-335)
T10 sequence: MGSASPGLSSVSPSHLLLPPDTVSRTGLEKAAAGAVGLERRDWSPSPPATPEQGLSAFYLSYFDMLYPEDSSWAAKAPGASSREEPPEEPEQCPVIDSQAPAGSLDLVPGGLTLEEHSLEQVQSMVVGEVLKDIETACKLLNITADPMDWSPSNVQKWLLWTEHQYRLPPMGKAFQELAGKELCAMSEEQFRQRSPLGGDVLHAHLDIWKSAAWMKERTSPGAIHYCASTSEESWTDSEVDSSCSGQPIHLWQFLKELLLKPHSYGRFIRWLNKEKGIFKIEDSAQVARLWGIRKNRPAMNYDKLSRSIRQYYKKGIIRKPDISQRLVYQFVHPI
Outline: as §1

ETV3 = molecular target: T11, ETV3 (Homo sapiens, UniProt P41162-2 1-143)
T11 sequence: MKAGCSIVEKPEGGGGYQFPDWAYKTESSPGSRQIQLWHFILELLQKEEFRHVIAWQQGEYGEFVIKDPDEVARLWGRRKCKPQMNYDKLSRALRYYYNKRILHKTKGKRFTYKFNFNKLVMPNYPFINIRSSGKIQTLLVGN
Outline: as §1

ETV6 = ETV6 (Homo sapiens, UniProt P41212 1-452)
Outline: as §1

FEV = molecular target: T12, FEV (Homo sapiens, UniProt Q99581 1-238)
T12 sequence: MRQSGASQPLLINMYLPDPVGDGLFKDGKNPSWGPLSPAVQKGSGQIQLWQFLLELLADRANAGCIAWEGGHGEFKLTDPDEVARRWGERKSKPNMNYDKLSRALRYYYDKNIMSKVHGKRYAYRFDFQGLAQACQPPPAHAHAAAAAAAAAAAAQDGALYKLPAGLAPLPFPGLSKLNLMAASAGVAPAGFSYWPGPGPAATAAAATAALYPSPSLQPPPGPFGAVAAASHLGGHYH
Outline: as §1

Chain of ELF1 (P32519 whole entry): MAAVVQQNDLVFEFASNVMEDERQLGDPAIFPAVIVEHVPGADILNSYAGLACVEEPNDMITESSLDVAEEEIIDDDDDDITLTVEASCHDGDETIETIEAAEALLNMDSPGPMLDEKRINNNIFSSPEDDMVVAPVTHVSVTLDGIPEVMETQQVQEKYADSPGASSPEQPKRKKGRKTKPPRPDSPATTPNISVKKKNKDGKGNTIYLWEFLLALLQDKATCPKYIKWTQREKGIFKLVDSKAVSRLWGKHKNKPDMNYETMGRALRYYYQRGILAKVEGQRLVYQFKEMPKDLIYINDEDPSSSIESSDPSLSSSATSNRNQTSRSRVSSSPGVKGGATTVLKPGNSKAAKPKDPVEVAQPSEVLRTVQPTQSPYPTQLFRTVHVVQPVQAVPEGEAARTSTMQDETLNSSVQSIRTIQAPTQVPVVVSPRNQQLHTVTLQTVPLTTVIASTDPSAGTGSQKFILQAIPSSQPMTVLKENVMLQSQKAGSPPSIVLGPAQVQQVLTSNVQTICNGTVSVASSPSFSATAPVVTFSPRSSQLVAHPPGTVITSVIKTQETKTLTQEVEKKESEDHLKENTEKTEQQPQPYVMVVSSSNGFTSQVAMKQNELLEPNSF
Chain of ETV5 (P41161 whole entry): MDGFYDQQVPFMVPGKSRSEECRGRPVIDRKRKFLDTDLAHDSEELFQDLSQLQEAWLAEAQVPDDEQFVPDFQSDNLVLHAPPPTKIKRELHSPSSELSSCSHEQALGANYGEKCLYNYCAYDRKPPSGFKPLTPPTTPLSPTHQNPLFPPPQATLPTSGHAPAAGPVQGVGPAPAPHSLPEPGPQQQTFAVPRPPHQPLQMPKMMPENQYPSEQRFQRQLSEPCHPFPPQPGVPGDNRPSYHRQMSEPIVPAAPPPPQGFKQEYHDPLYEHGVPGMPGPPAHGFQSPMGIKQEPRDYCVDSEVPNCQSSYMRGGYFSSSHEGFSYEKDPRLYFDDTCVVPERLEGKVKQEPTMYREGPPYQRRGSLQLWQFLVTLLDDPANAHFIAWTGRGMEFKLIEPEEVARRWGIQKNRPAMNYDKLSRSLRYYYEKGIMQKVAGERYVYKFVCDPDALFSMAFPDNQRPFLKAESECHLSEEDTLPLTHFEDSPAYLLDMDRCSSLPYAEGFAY
Chain of ELF4 (Q99607 whole entry): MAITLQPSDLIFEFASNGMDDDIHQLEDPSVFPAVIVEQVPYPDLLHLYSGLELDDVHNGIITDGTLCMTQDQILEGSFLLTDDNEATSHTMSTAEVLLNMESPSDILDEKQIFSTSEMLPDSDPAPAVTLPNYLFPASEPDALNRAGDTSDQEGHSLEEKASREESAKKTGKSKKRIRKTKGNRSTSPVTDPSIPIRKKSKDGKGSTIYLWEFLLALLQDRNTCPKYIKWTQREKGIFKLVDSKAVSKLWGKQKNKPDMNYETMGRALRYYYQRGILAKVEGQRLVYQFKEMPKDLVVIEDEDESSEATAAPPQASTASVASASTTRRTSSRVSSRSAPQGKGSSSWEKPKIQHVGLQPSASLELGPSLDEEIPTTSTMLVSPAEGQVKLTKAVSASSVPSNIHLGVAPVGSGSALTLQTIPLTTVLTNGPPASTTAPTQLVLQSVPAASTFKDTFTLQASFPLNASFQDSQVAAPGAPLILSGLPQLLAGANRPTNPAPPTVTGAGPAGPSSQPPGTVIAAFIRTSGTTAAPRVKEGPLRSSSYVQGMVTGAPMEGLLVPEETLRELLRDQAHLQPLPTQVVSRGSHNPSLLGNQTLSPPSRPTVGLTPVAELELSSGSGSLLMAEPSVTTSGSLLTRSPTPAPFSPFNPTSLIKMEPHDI
Chain of ETV1 (P50549 whole entry): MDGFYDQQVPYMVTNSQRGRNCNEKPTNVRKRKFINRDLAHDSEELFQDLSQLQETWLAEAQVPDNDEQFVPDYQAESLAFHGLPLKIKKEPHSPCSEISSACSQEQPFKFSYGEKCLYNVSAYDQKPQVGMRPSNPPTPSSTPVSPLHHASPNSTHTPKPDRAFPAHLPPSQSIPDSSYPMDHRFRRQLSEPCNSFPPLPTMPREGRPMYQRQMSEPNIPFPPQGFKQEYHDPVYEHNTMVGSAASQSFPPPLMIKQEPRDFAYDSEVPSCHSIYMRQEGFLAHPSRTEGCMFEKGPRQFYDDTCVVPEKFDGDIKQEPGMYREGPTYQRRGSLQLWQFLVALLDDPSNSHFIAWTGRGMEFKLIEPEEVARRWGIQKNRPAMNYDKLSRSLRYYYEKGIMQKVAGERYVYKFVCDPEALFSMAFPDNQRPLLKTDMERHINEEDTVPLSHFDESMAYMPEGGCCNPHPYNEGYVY
Chain of ETV6 (P41212 whole entry): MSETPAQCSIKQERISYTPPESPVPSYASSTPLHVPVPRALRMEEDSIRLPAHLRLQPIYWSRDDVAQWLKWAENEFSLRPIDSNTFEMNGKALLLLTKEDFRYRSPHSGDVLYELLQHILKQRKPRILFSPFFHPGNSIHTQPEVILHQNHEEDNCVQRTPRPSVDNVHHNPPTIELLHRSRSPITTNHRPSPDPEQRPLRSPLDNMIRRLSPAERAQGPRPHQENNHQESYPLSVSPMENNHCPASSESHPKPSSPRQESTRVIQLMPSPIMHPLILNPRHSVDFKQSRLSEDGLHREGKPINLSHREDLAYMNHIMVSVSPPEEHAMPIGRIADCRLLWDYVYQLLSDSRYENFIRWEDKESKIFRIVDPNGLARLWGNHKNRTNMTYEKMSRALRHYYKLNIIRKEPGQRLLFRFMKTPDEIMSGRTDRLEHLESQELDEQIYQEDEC

| Sequence | binding signal (FLI1) | binding signal (GABPA) | binding signal (ERG) | binding signal (ELF1) | binding signal (EHF) | binding signal (SPI1) | binding signal (ELK3) | binding signal (ETV5) | binding signal (SPIC) | binding signal (ELF4) | binding signal (ETV1) | binding signal (ERF) | binding signal (ETV3L) | binding signal (ETS2) | binding signal (SPDEF) | binding signal (ETV3) | binding signal (ETV6) | binding signal (FEV) |
| --- | --- | --- | --- | --- | --- | --- | --- | --- | --- | --- | --- | --- | --- | --- | --- | --- | --- | --- |
| GTTACG | 1.08 fold enrichment (6-mer frequency, TF over GST control) | 1.01 fold enrichment (6-mer frequency, TF over GST control) | 1.01 fold enrichment (6-mer frequency, TF over GST control) | 1.07 fold enrichment (6-mer frequency, TF over GST control) | 1.03 fold enrichment (6-mer frequency, TF over GST control) | 1.01 fold enrichment (6-mer frequency, TF over GST control) | 1.01 fold enrichment (6-mer frequency, TF over GST control) | 1.03 fold enrichment (6-mer frequency, TF over GST control) | 1.05 fold enrichment (6-mer frequency, TF over GST control) | 1.02 fold enrichment (6-mer frequency, TF over GST control) | 1.07 fold enrichment (6-mer frequency, TF over GST control) | 1.06 fold enrichment (6-mer frequency, TF over GST control) | 1.14 fold enrichment (6-mer frequency, TF over GST control) | 1.06 fold enrichment (6-mer frequency, TF over GST control) | 1.04 fold enrichment (6-mer frequency, TF over GST control) | 1.04 fold enrichment (6-mer frequency, TF over GST control) | 1.09 fold enrichment (6-mer frequency, TF over GST control) |  |
| GGCCCC | 1.02 fold enrichment (6-mer frequency, TF over GST control) | 1.03 fold enrichment (6-mer frequency, TF over GST control) | 1.04 fold enrichment (6-mer frequency, TF over GST control) | 1.02 fold enrichment (6-mer frequency, TF over GST control) |  | 1.03 fold enrichment (6-mer frequency, TF over GST control) |  | 1.02 fold enrichment (6-mer frequency, TF over GST control) | 1.01 fold enrichment (6-mer frequency, TF over GST control) | 1 fold enrichment (6-mer frequency, TF over GST control) | 1.03 fold enrichment (6-mer frequency, TF over GST control) |  |  | 1.03 fold enrichment (6-mer frequency, TF over GST control) | 1.05 fold enrichment (6-mer frequency, TF over GST control) | 1.05 fold enrichment (6-mer frequency, TF over GST control) |  | 1.06 fold enrichment (6-mer frequency, TF over GST control) |
